The list is not random: actives were taken first. Their share in the collection is about 2.4%.
D2 ag-1 – D2 dopamine receptor (human) agonism | 0.53% of 340,000 active | activation, % at 2 µM | HEK293 T-REx D2 cells, calcium flux agonist mode | P14416 | AID 485358;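 active = activation over 3 SD above normal in the single-dose calcium agonist read, cut at about 30% in these data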; also: 0% is about no effect
Target sequence (P14416 whole entry, looked up): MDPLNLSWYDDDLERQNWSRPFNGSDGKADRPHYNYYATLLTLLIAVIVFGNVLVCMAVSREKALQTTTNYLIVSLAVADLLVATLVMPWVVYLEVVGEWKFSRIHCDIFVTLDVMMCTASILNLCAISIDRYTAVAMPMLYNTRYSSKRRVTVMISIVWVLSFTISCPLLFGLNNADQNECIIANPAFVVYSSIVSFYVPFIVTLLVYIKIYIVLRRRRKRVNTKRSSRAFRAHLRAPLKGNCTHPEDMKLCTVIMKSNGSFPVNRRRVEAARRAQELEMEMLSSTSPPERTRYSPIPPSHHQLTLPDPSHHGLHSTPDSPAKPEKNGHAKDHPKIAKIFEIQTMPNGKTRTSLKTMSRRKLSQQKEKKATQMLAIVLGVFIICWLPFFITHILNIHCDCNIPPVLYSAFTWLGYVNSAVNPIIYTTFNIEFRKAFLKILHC
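Agonism is scored from calcium flux in a force-coupled, inducible HEK293 cell line expressing D2, read kinetically for 180 s after compound addition against dopamine controls.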
D2 PAM-1 – positive allosteric modulators of human D2 dopamine receptor | P14416 | HEK293 T-REx D2, calcium flux, EC20 dopamine potentiation | potentiation, % at 10 µM | 0.34% of 340,000 active;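 active = potentiation over 3 SD above the plate norm, cut at about 30% in these data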; also: 0% is about no effect
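Using a no-wash calcium dye in inducible, force-coupled HEK293 Trex cells expressing D2, we tracked fluorescence each second for 180 s after compound, then for 180 s after EC20 dopamine to detect augmented signalling.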
D2 antag – D2 dopamine receptor (human) antagonism | P14416 | AID 485344 | HEK293 TREx D2 cells, calcium flux, dopamine EC80 | inhibition, % at 10 µM | 2% of 340,000 active; in the data active = inhibition above about 30%; inactive = below that, where a call was filed; also: 0% is about no effect
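In this primary screen, negative modulation is detected by tracking calcium flux after an EC80 dopamine challenge in inducible HEK293 T-REx D2 cells preexposed to test compound for 180 s.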
D2 ag-2 – agonists of human D2 dopamine receptor (beta-arrestin) | P14416 | DiscoveRx PathHunter D2 beta-arrestin, luminescence, 90 min; 100% = 57 uM dopamine signal | activation, % (no concentration beside the values) | 0.084% of 360,000 active | AID 624465; in the data active = activation above about 40%; inconclusive = between about 15% and that limit
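DiscoveRx PathHunter D2 beta-arrestin cells (2,100/well) attached overnight, then compound-stimulated 90 min at 37 C in HBSS/10 mM HEPES/0.1% Tween-20 buffer; beta-galactosidase complementation read by luminescence after 1 h at ambient temperature. Dopamine 57 uM final (EC100) as control.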
D2 PAM-2 – potentiates the human D2 dopamine receptor allosterically. P14416. DiscoveRx D2 beta-arrestin cells, luminescence, 90 min; 100% = 57 uM dopamine signal. potentiation, % (no concentration beside the values). 0.23% of 360,000 active; in the data active = potentiation above about 50%; inconclusive = mostly about 30% to 49%
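D2 cells co-treated with compound plus 50 nM dopamine (EC20) for 90 min at 37 deg C to detect potentiation. Beta-arrestin recruitment was read as enzyme-fragment luminescence after 1 h at ambient temperature. Full response was set by 57 uM dopamine.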
D3 arrestin ag – D3 receptor agonism confirmed, beta-arrestin readout. shares compounds with D2 ag-1. DiscoveRx D3 beta-arrestin cells, luminescence, 90 min. Potency, µM (top dose mostly 76.9 µM), for the others: at the highest dose activation, actives largely listed as activators. 4% of 2,300 active. AID 720506;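 also: potency is read from the fitted curve at half-maximal effect; 100% = dopamine control response; nearly all actives have a fitted effect of over 70% in size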
D2 ag-3 – counter-screen for D3 agonists: human D2 dopamine receptor agonism. 5.9% of 2,300 active. DiscoveRx PathHunter D2 beta-arrestin, luminescence, 90 min; response scale: percent relative to full dopamine signal. Potency, µM (doses to about 76.9 µM), inactives show top-dose activation, hits mostly activators. shares compounds with D2 ag-1. AID 720507; also: potency is read from the fitted curve at half-maximal effect; % of control where 0% means no effect; nearly all actives have a fitted effect of over 70% in size
Numbers without * were called inactive; ? = inconclusive; . = no result given. Unless noted, calls follow the shape of the dose curve; as a rule, active = well fitted activation curve with a large enough effect; inconclusive = small, poorly fitted or top-dose-only effect; inactive = flat fitted curve, though single readings scatter.

SMILES	D2 ag-1	D2 PAM-1	D2 antag	D2 ag-2	D2 PAM-2	D3 arrestin ag	D2 ag-3
CC(=O)Nc1ccc(C(=O)OCCCOC(=O)c2ccc(NC(C)=O)cc2)cc1	76.4*	-13.8	14.6	-1.0	-13.2	-4.9%	-4.0%
O=C(CCN1CCN(c2ccccc2)CC1)NNC(=O)c1cccc2ccccc12	73.7*	-16.2	85.3*	?	-17.8	?	18.3%
CCOc1ccc(C(=O)NCc2ccc3c(c2)CCN3C(=O)c2ccc(C)cc2)cc1OCC	-0.7	-7.5	.	.	.	.	.
COc1cccc(CNC[C@H]2O[C@@H](n3ccc(N)nc3=O)[C@H](O)[C@@H]2O)c1OCc1ccc(F)cc1Cl	.	.	.	-3.9	.	.	.
COc1ccc(F)cc1CN1CCN(c2cc(C)nc3c4c(C)cc(C)nc4nn23)CC1	-0.1	-10.3	-11.9	.	.	.	.
O=C(c1ccccc1)N1CCN(CC(O)COc2cccc3ccccc23)CC1 (centres undefined)	2.2	-1.4	6.5	2.8	-25.5	.	.
CCC(=O)N1CCc2cc(S(=O)(=O)CCC(=O)NCCc3ccccc3)ccc21	-1.9	4.7	1.3	-1.5	-13.7	.	.
CCOc1ccc(S(=O)(=O)NCCC2=CCCCC2)c2ccccc12	2.0	-19.0	16.8	1.3	-10.0	-3.4%	3.6%
COc1ccc(NC(=O)CN2CCN(c3ccccn3)CC2)cc1Cl	65.6*	-19.3	-11.8	8.7	-5.4	?	13.6%
O=C(NN=C1CCCC1)c1cc(-c2ccccc2)n[nH]1	.	4.9	.	-0.9	0.2	.	.
CC(=O)c1cccc(S(=O)(=O)NCCc2csc3nc(-c4ccc(F)cc4)nn23)c1	.	-6.6	.	.	.	.	.
CNC(=S)Nc1cc2oc3ccccc3c2cc1OC	57.1*	-18.9	13.8	2.3	7.4	-1.9%	16.5%
O=C(CCC(=O)N1CCOc2ccc(Cl)cc21)NCCCN1CCOCC1	-0.7	-5.6	-12.0	-2.5	-7.8	.	.
N/C(=N/OC(=O)c1cccc([N+](=O)[O-])c1)c1cccc([N+](=O)[O-])c1	-0.1	3.7	-12.0	?	?	.	.
COc1ccc(NC(=O)N2CCCC(c3ccccc3)C2)cc1 (centres undefined)	.	.	.	9.0	-1.6	18.4%	20.6%
CC1Cc2ccccc2N1C(=O)COC(=O)c1ccco1 (centres undefined)	.	.	.	0.8	-10.0	.	.
Cc1ccc(S(=O)(=O)N2CCCC2)cc1C(=O)NCC(C)(C)N1CCOCC1	.	.	.	-6.2	-15.2	.	.
Cc1ccc(NC(=O)NCCN2CCN(c3ccccc3)CC2)cc1Cl	65.7*	-26.2	64.7*	6.6	-26.8	29.9%	?
O=C(CSc1ncnc2scc(-c3ccc(F)cc3)c12)c1ccc2c(c1)OCCO2	49.9*	0.9	5.5	1.0	-20.4	7.5%	1.7%
COc1cccc(NC(=O)/C(C#N)=C/c2c(C)n(Cc3ccccc3)c3ccccc23)c1	2.8	-1.6	.	.	.	.	.
O=C1C2CCCN2C(=O)N1CCCCN1CCN(c2cccc(Cl)c2)CC1 (centres undefined)	65.8*	-19.1	79.6*	1.5	-36.8	17.0%	13.4%
COc1ccc(CN(C(=O)/C=C/C(=O)c2ccc(OC)cc2O)C(C(=O)NC2CCCCC2)c2ccncc2)cc1 (centres undefined)	34.6*	-26.5	1.1	-0.3	-1.7	-9.3%	-3.9%
CC(=O)NC(c1cc(Cl)c2cccnc2c1O)C1CC1 (centres undefined)	-0.6	3.2	-17.0	.	.	-30.7%	-6.3%
CCOC(=O)N1CCN(C/C(C)=C/c2ccccc2)CC1	63.3*	-29.0	63.4*	?	21.9	11.2%	?
COc1ccc(C)cc1NC(=O)C(Sc1nnc(-c2cccs2)o1)c1ccccc1 (centres undefined)	-0.8	8.0	12.6	-1.7	-6.6	-14.8%	-2.7%
SMILES	D2 ag-1	D2 PAM-1	D2 antag	D2 ag-2	D2 PAM-2	D3 arrestin ag	D2 ag-3
CCc1noc(-c2ccc(N3CCC(C)CC3)c([N+](=O)[O-])c2)n1	3.5	3.5	.	.	.	.	.
Cc1nn(CC(=O)NCc2ccc(F)cc2)c2ccccc12	-0.4	3.6	.	.	.	.	.
COc1ccc(C)c2sc(N(Cc3cccnc3)C(=O)CCc3ccccc3)nc12	.	12.5	.	.	.	.	.
Cc1cccc(C(=O)Nc2ccc(C(=O)N/N=C/c3ccc4c(c3)OCO4)cc2)c1	-0.9	-12.0	-13.7	-0.5	-5.3	.	.
Nc1ccc2[nH]ncc2c1	17.5	-3.5	34.0*	-1.0	10.1	?	11.0%
C=CCc1cccc(/C=N/NC(=O)CCCNc2ccc(C)cc2)c1O	-0.8	-14.8	-18.1	-4.4	-27.1	.	.
Cc1ccc(NS(=O)(=O)c2cc(-c3cnc(C4CC4)o3)ccc2C)cc1Cl	1.0	-4.5	.	.	.	.	.
CCc1nc(C)cn1S(=O)(=O)c1cc(C)c(OC)cc1C	63.6*	-22.0	-19.6	-4.7	-2.5	5.0%	3.0%
CCC(=O)NC(C)C(c1cccs1)N1CCN(Cc2ccccc2)CC1 (centres undefined)	44.9*	-14.6	1.9	-3.5	-10.5	-11.7%	4.1%
COc1ccc(-c2cc3ccccc3n2CC(O)CNCCO)cc1 (centres undefined)	.	.	.	-2.2	-17.2	.	.
O=C(NC(=S)NC1CCN(Cc2ccccc2)CC1)c1ccc(F)cc1	2.6	18.5	7.0	-6.1	-19.7	.	.
CC(C)N1CCc2c(sc(N)c2C#N)C1	2.0	-9.6	-12.4	0.6	-7.6	.	.
C/C(=N\NC(=S)Nc1cccc(C)c1)c1ccco1	70.0*	-6.8	67.2*	5.5	-10.1	-1.5%	-4.9%
O=C(c1cc2ccccc2o1)N1CCOCC1	0.0	-12.6	2.3	-3.3	-16.3	.	.
Cn1c(=O)c2c(-c3ccccc3Cl)n(-c3cc(Cl)ccc3O)cc2n(C)c1=O	-1.3	3.5	.	.	.	.	.
Cc1cc(C)c(OCC(O)CN2CCN(c3ccccn3)CC2)c(C)c1 (centres undefined)	78.8*	-25.9	78.1*	48.2*	?	0.0794µM*	10µM*
COc1cc(OC)cc(-c2c(-c3cccs3)c3cc(-c4ccc(SC)cc4)ccc3n2C)c1	-0.3	0.7	57.7*	1.9	-1.9	6.8%	0.6%
CCc1cccc(C)c1NC(=O)c1cn2c3c(ccc(Cl)c3c1=O)OC(C)C2 (centres undefined)	-0.5	0.7	.	.	.	.	.
CCCN(CCC)C(=O)c1nn(C)c2c1CSc1ccc(C)cc1-2	0.0	-4.3	.	.	.	.	.

High-throughput results (PubChem BioAssay)
